The source made the active and inactive calls.

For 15 compounds, composite z-score and z-score results are on record in PubChem BioAssay.

Experiment [1] relates to Plasmodium falciparum Sir2 (PF13_0152, Sir2A). The experiment can be described thus: pfSir2 binders on small-molecule microarrays, primary screen, biochemical, small-molecule microarray, 635 nm fluorescence (AID 1098).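 Further: score merges spot fluorescence intensity with its signal-to-noise ratio.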 As to conditions: small-molecule microarray binding, fluorescence 635 nm; higher = more signal.
Experiment [2] is described as follows: small-molecule microarray binders of probe aDKK1, primary screen, biochemical, biotinylated probe, 635/667 nm fluorescence (AID 1099).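 Further: score merges 667nm spot fluorescence with signal to noise across triplicate slides; reference of the scale not given here.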 As to conditions: higher = more signal.
Experiment [3] in a line: small-molecule microarray binders of probe aCHRDL2, primary screen, biochemical, biotinylated probe, 635/667 nm fluorescence (AID 1100). As to conditions: higher = more signal.
Experiment [4] in a line: splicing luciferase reporter signal modulators, primary screen, spliceosome inhibition project, cell-based, HEK293, splice +/- reporter (AID 1101).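 Further: HEK293 cells carrying a splicing-competent luciferase reporter gene; test concentration not given here.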 As to conditions: luminescence, 24 h, higher = more signal, called active from +8 up or from −8 down.
The target in experiment [5] is Fibroblast growth factor 10 (Homo sapiens) (UniProt O15520). Description: FGF10 binders on small-molecule microarrays, primary screen, biochemical, small-molecule microarray, 635 nm fluorescence (AID 1102). To be noted: FGF10 binding, fluorescence 635 nm, higher = more signal.
Experiment [6] deals with glycogen synthase kinase-3 (GSK3A per assay name; protocol says GSK3B). The experiment can be described thus: GSK3 binders on small-molecule microarrays, primary screen, biochemical, small-molecule microarray, 635 nm fluorescence, GSK3A (AID 1103). Further: the record names both GSK3A and GSK3B. To be noted: small-molecule microarray binding, fluorescence 635 nm; higher = more signal.
Experiment [7] addresses Epidermal growth factor receptor (Homo sapiens) (UniProt P00533). The experiment can be described thus: EGFR binders on small-molecule microarrays, primary screen, biochemical, small-molecule microarray, 635 nm fluorescence (AID 1104).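 Further: score merges 667 nm emission intensity with spot signal to noise over triplicate slides.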 To be noted: EGFR binding, higher = more signal.
Experiment [8] deals with Follistatin-related protein 3 (Homo sapiens) (UniProt O95633). Description: FSTL3 binders on small-molecule microarrays, primary screen, biochemical, small-molecule microarray, 635 nm fluorescence (AID 1105).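 Further: score merges emission near 667 nm and signal to noise per printed spot across three slides.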 To be noted: FSTL3 binding, higher = more signal.
Experiment [9] addresses Dickkopf-related protein 1 (Homo sapiens) (UniProt O94907). The experiment can be described thus: DKK1 binders on small-molecule microarrays, primary screen, biochemical, small-molecule microarray, 635 nm fluorescence scan (AID 1106).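 Further: score merges emission near 667 nm with signal to noise over three replicate slides.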 As to conditions: DKK1 binding, higher = more signal.
Experiment [10] deals with Inhibin beta A chain (activin A). Description: INHBA (activin A) binders on microarrays, primary screen, biochemical, small-molecule microarray, 635 nm fluorescence scan (AID 1107).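 Further: mouse activin A protein probed at 4.33 µg/mL on printed slides; score merges bound-protein fluorescence near 667 nm with spot signal-to-noise.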 As to conditions: small-molecule microarray binding, higher = more signal.

Chain of Fibroblast growth factor 10 (Homo sapiens) (O15520 whole entry, looked up): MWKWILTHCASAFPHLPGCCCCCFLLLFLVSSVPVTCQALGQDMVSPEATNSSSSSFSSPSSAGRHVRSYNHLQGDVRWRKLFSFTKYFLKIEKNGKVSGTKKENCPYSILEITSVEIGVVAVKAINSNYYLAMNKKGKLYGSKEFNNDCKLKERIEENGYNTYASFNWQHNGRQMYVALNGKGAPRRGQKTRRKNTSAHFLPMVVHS
Chain of Dickkopf-related protein 1 (Homo sapiens) (O94907 whole entry, looked up): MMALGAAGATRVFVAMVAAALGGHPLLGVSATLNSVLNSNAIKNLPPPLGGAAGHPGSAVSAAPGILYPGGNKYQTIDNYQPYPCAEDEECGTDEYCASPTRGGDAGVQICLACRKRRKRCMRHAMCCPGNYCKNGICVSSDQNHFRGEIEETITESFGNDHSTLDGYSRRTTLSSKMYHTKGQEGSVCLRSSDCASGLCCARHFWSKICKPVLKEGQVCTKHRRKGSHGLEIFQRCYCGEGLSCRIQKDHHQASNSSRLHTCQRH
Chain of Follistatin-related protein 3 (Homo sapiens) (O95633 whole entry, looked up): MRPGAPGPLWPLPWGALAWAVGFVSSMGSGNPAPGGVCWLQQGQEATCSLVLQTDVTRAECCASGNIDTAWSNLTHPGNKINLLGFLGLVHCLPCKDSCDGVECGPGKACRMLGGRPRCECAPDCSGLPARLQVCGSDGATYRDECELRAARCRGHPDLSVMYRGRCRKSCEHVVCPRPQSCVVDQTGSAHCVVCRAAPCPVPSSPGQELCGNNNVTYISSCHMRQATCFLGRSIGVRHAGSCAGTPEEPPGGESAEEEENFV
Chain of Epidermal growth factor receptor (Homo sapiens) (P00533 whole entry, looked up): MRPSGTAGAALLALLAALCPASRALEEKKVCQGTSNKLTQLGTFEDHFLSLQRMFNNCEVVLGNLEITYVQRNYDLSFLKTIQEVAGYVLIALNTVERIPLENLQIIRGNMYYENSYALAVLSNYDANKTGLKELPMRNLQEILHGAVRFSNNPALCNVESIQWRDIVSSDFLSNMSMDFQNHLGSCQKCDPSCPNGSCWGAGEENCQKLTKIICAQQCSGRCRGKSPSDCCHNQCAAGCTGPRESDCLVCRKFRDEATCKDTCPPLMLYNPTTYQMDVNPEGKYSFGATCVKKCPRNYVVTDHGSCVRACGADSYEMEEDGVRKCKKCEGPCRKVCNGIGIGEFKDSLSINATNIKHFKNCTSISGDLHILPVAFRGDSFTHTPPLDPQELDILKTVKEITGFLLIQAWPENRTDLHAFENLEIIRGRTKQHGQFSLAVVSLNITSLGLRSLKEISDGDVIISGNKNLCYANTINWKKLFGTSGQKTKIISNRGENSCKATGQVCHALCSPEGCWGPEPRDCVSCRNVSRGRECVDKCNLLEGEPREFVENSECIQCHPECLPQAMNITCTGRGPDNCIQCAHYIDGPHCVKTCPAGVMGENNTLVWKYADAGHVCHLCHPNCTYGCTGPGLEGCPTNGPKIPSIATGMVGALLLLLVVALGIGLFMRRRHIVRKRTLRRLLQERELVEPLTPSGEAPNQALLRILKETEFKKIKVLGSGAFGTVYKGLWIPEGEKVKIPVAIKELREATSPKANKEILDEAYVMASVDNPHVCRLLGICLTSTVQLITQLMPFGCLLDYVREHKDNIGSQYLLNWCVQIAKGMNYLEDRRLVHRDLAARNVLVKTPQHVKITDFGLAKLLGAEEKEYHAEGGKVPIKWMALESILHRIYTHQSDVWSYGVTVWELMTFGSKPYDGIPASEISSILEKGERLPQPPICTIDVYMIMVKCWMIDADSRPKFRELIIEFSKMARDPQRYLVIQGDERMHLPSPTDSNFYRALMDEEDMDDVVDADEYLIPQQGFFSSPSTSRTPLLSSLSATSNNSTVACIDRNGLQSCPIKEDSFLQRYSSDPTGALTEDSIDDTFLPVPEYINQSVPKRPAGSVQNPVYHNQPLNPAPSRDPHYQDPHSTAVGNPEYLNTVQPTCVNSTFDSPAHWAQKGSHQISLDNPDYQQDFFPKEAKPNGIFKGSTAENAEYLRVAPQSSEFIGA

For `C=C(/C(=C/C[C@@H](OC(C)=O)c1ccc(OCCO)cc1)c1cc(C(=O)OC)ccc1OC)C(C)C`, the composite z-score was 1.28 in experiment [1]; 0.0968 in experiment [2]; 0.0396 in [3]; 1.08 in experiment [5]; 0.263 in [6]; -0.461 in [7]. In addition, the results for the composite z-score in experiment [8], in [9] and in [10] were 0.231, 0.328 and 0.59, respectively. Besides, in experiment [4], the z-score is 0.0641 (inactive).
For the compound `CC(C)N1CC=CC23O[C@@H]4/C=C\CCCOC(=O)C4[C@H]2C(=O)N(CCCCCCO)[C@@H]3C1=O` (stereo not given in full), the composite z-score in experiment [1] was 1.44; in experiment [2], 0.0846; in experiment [3] it was 0.777; in experiment [5], -0.614; in experiment [6] it was -0.24; in experiment [7] it was -1.12. Also, the composite z-score was -1.04 in [8], -1.08 in experiment [9] and 1.03 in experiment [10]. Moreover, the z-score in [4] was 0.569 (inactive).
On to `[N-]=[N+]=Nc1ccccc1C[C@@]1(C(=O)O)N=C(c2ccc(OCCCO)cc2)O[C@@H]1c1ccccc1N=[N+]=[N-]`, for which the composite z-score in [1] was 1.46; in experiment [2] it was 1.16; in [3], 1.32; in experiment [5], 0.285; in experiment [6] it was 1.11; in experiment [7], -0.383. Besides, the composite z-score is 0.626 in experiment [8], -0.435 in experiment [9] and 1.29 in experiment [10]. Moreover, in experiment [4], the z-score is -0.469 (inactive).
As to `COCCCNC(=O)[C@@]1(c2ccc([N+](=O)[O-])cc2)CC(=O)N(CC23CC4CC(CC(C4)C2)C3)[C@@H]1c1ccc(CO)cc1I`, the composite z-score in [1] is 1.02; in experiment [2] it was 0.541; in experiment [3], 0.847; in experiment [5], -0.0432; in experiment [6] it was -0.115; in experiment [7], -0.392. For the same compound, the composite z-score in experiment [8] is -0.36; in [9] it was -0.15; in experiment [10], 0.126. Further, the z-score in [4] is 3.68 (inactive).
Regarding `NCCCCCNC(=O)[C@H]1C[C@H]2C(=O)N[C@@H](Cc3ccccc3)C(=O)N2[C@H]1c1ccc(O)cc1`, the composite z-score is 1.16 in experiment [1]; 1.42 in [2]; 0.937 in [3]; -0.0576 in experiment [5]; 0.431 in experiment [6]; -0.381 in [7]. The values for the composite z-score in experiment [8], in experiment [9] and in [10] were 0.275, 0.224 and 1.39, respectively. For the same compound, in [4], the z-score was 0.195 (inactive).
For the compound `CCOC(=O)C1=CCC(c2ccccc2)N(S(=O)(=O)c2ccc([N+](=O)[O-])cc2)C1` (stereo not given), the composite z-score in experiment [1] is -0.0755; in [2], 0.36; in experiment [3] it was 0.507; in experiment [5] it was -0.16; in experiment [6], 0.265; in [7], 0.0475. Besides, the results for the composite z-score in experiment [8], in experiment [9] and in experiment [10] were 0.163, -0.115 and 0.918, respectively. Moreover, in [4], the z-score is -0.33 (inactive).
With `COCC1C2CC[C@H]3C(OCc4ccc(OC)cc4)OC[C@]4(C)[C@H]3C2=C(CN4C(=O)OC(C)(C)C)[C@H](C)C1COC` (stereo not given in full), the composite z-score in experiment [1] amounted to 0.852; in [2], 0.319; in experiment [3] it was 0.482; in experiment [5] it was 1.11; in experiment [6], 1.32; in [7], 0.418. Besides, the composite z-score in [8] is 1.16; in experiment [9], 0.207; in experiment [10], 0.752. In addition, in experiment [4], the z-score is -1.98 (inactive).
Consider `[N-]=[N+]=Nc1ccccc1C[C@]1(C(=O)O)N=C(c2ccc(OCCCO)cc2)O[C@H]1c1ccccc1N=[N+]=[N-]`, for which the composite z-score in [1] amounted to 0.944; in experiment [2], 1.06; in experiment [3], 1.12; in experiment [5], 0.445; in experiment [6], 1.06; in experiment [7], 0.342. Moreover, the composite z-score in experiment [8] was 0.546; in [9], -0.0824; in experiment [10], 0.884. The z-score in experiment [4] is -1.55 (inactive).
In the case of `CCOC(=O)C[C@H]1[C@H](OC(=O)c2ccc(C(=O)c3ccccc3)cc2)[C@@H](NC(=O)CC(C)C)c2cc(OCCCO)ccc2N1C(=O)Cc1ccc(OC)cc1`, the composite z-score in [1] was 0.0092; in experiment [2], 0.393; in [3], 0.671; in [5], 0.197; in experiment [6], 0.231; in experiment [7], -0.204. Moreover, the composite z-score in [8] is 0.261; in [9] it was 0.276; in experiment [10], 0.829. Further, in [4], the z-score was -0.441 (inactive).
With `CC(C)[C@H]1NC(=O)[C@@]23C(=O)N[C@@H](Cc4ccccc4)C2[C@H](C)[C@@]2(C)O[C@H]2C3/C=C/C/C=C\CNC(=O)[C@H](Cc2ccccc2)NC1=O` (stereo not given in full), the composite z-score is 0.205 in experiment [1]; -0.38 in [2]; -0.481 in [3]; 1.37 in experiment [5]; 1.08 in experiment [6]; 0.512 in [7]. For the same compound, the composite z-score in experiment [8] stood at 1.44; in experiment [9] it was 0.336; in experiment [10], 1.12. Also, in experiment [4], the z-score is 0.0723 (inactive).
For the compound `CC1(C)C(=O)C(c2ccccc2)=C2CN3C(=O)N(CCc4ccccc4)C(=O)C3(Cc3ccc(C(F)(F)F)cc3)C=C21` (stereo not given), the composite z-score is 0.9 in experiment [1]; 1.01 in experiment [2]; 1.12 in experiment [3]; 0.472 in experiment [5]; 0.288 in experiment [6]; -0.0744 in [7]. For the same compound, the results for the composite z-score in experiment [8], in experiment [9] and in [10] were 0.717, -1.01 and 0.721, respectively. Also, the z-score in experiment [4] is 0.701 (inactive).
Turning to `COCCOC(=O)N1C(=O)[C@@]2(c3cc(C#CC4(O)CCCCCC4)ccc31)[C@H](C(=O)N1CCN(c3ncccn3)CC1)[C@H]1C(=O)O[C@H](c3ccccc3)[C@H](c3ccccc3)N1[C@@H]2c1ccccc1OCCO`, the composite z-score in experiment [1] is 1.27; in experiment [2], -0.0139; in experiment [3], -0.113; in experiment [5], 0.864; in [6] it was 1.29; in [7], 0.906. Further, the composite z-score in [8] was found to be 1.29; in [9], 1.32; in experiment [10], 0.521. The z-score in [4] is -0.278 (inactive).
Regarding `C=CCC(OC(C)=O)[C@@H]1[C@@H](N(Cc2ccc(-c3ccccc3)cc2)C(=O)c2ccc(C)cc2)c2cc(OCCCO)ccc2N1C(=O)Cc1ccc2ccccc2c1` (stereo not given in full), the composite z-score in experiment [1] is -0.334; in experiment [2], -0.199; in experiment [3], 0.0333; in experiment [5], 0.107; in experiment [6], -0.197; in [7] it was 0.251. In addition, the composite z-score in experiment [8] was -0.274; in experiment [9] it was 0.258; in experiment [10], 0.567. The z-score in [4] was -1.84 (inactive).
Consider `Cc1c(NC(=O)/C(C#N)=C/c2ccccc2Cl)c(=O)n(-c2ccccc2)n1C`, for which the composite z-score in experiment [1] was 0.633; in experiment [2] it was -0.258; in experiment [3], -0.0592; in experiment [5], 0.185; in experiment [6] it was -0.046; in [7], 0.139. Besides, the results for the composite z-score in [8], in experiment [9] and in [10] were 0.361, 0.491 and 0.395, respectively. Further, the z-score in [4] was -0.378 (inactive).
Take `C=C(COC)/C(=C/C[C@@H](OC(=O)c1ccncc1)c1ccccc1OCCO)c1cc(C(=O)OC)ccc1OC`: the composite z-score in [1] was -0.979; in experiment [2], -0.0241; in [3], 0.445; in experiment [5] it was -0.0528; in experiment [6], -0.628; in experiment [7], -0.796. In addition, the composite z-score is -0.354 in [8], -0.276 in experiment [9] and 0.845 in [10]. The z-score in experiment [4] is 2.66 (inactive).
